{
  "source": "PubChem BioAssay (NCI)",
  "note": "The panel holds about 83,000 compounds, 20% with a hit somewhere; the sample as a whole holds those more often.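 Single-dose data. Exposure time 48 hours. Values below 10 considered active.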 Active and inactive are the calls of the source.",
  "data": [
    {"tested_on": "SR leukemia", "assay": "NCI-60 one-dose screen, 48 h (100 = growth as untreated, 0 = no growth, -100 = all killed)", "settings": "10 µM unless noted", "protocol": "Growth inhibition of the SR human tumor cell line is measured as a screen for anti-cancer activity. Cells are grown in 96 well plates and exposed to the test compound for 48 hours. Compounds are tested at a single concentration, which is 10^-5 M for most compounds. The reported endpoint is percent growth (GI% or GIPRCNT), where numbers from 0 - 100% represent growth inhibition, and numbers from -100% - 0 represent cell death. For example, a value of 40 represents 60% growth inhibition. A value of 0 means no net growth occurred over the course of the experiment. A value of -40 indicates 40% of cells at the beginning of the experiment died by the end of the experiment. A value of -100 means all cells are dead at the end of the experiment.\nNCI-60 Human Tumor Cell Lines Screen was performed using the standard one-dose NCI protocol, which is described in more detail at https://dtp.cancer.gov/discovery_development/nci-60/default.htm.\nCompounds with GIPRCNT values below 10 were considered active. Activity score was based on GIPRCNT using the following formula: […]\nScore is 0 for GIPRCNT values of 100 or above, 50 for GIPRCNT values of 0, and 100 for GIPRCNT values of -100.", "values": [
      {"compound": "COc1ccc(C2CCCCC2=O)cc1", "note": "(stereo not given)", "growth": "103% (inactive)"},
      {"compound": "C/C=C/C1OCC(CC)C(CCC)O1", "note": "(stereo not given)", "growth": "102% (inactive)"},
      {"compound": "O=C(O)c1ccc([N+](=O)[O-])cc1S(=O)(=O)O", "growth": "110% (inactive)"},
      {"compound": "O=C1C=Cc2ccccc2/C1=C/c1[nH]c(=O)[nH]c1O", "growth": "33% (inactive)"},
      {"compound": "CCC(=O)Oc1c(C)cc(O)c2ccccc12", "growth": "80.7% (inactive)"},
      {"compound": "Cc1ccc(C)c(CCO)c1", "growth": "110% (inactive)"},
      {"compound": "Nc1ccccc1SC1CC(=O)N(c2ccc(Cl)c(Cl)c2)C1=O", "note": "(stereo not given)", "growth": "91.1% (inactive)"},
      {"compound": "CC(=O)c1cccs1", "growth": "92.9% (inactive)"},
      {"compound": "CN1CCN(C(=S)S)CC1", "growth": "104% (inactive)"},
      {"compound": "CC(C)C1CCC(C)C(O)C1", "note": "(stereo not given)", "growth": "96.1% (inactive)"},
      {"compound": "Clc1cccc(Cl)c1CSc1nc2ccccc2n2cccc12", "growth": "71.9% (inactive)"},
      {"compound": "CC1CC2C3CCC4=CC(=O)CCC4(C)C3CCC2(C)C1(O)C(=O)CO", "note": "(stereo not given)", "growth": "107% (inactive)"},
      {"compound": "CCCCCC(=O)OCCC1CCCCC1", "growth": "88.9% (inactive)"},
      {"compound": "S=c1nc(-c2ccccn2)c(-c2ccccn2)n[nH]1", "growth": "99.2% (inactive)"},
      {"compound": "C=CCc1cc(OC)c(O)c(OC)c1", "growth": "87.1% (inactive)"},
      {"compound": "CC12CCC3c4ccc(O)cc4CCC3C1CCC2=O", "note": "(stereo not given)", "growth": "67.4% (inactive)"},
      {"compound": "O=C(O)c1c[nH]c2ccccc2c1=O", "growth": "99.9% (inactive)"},
      {"compound": "O=c1cc(C(F)(F)F)[nH]c(=S)[nH]1", "growth": "91.7% (inactive)"},
      {"compound": "Clc1ccc(/C=C/c2ccccn2)cc1", "growth": "98.2% (inactive)"},
      {"compound": "CC(=O)c1cccc(O)c1", "growth": "90.6% (inactive)"},
      {"compound": "COc1ccc(C(=O)/C(=N/Nc2ccccc2)c2ccc(OC)cc2)cc1", "growth": "86% (inactive)"},
      {"compound": "C=CCN1CCCC1=O", "growth": "90.2% (inactive)"},
      {"compound": "C=CCS(C)(=O)=O", "growth": "99.4% (inactive)"},
      {"compound": "N=C(N)c1nn(C2OC(CO)C(O)C2O)c2nc[nH]c(=O)c12", "note": "(stereo not given)", "growth": "-22.7% (active)"},
      {"compound": "CC(C)(C)[Si](C)(C)OCC1OC(n2cnc3c(N)ncnc32)CC1OS(C)(=O)=O", "note": "(stereo not given)", "growth": "107% (inactive)"},
      {"compound": "CCOC(=O)Nc1nccs1", "growth": "110% (inactive)"},
      {"compound": "CCOc1ccc(C(=O)O)cc1", "growth": "99.4% (inactive)"},
      {"compound": "CC(c1ccccc1)N(C)C", "note": "(stereo not given)", "growth": "67.3% (inactive)"},
      {"compound": "O=C(O)CSCC(=O)Nc1cc(C(F)(F)F)ccc1Cl", "growth": "96.1% (inactive)"},
      {"compound": "S=C(NCc1ccccc1)N1CCC(CCCC2CCN(C(=S)NCc3ccccc3)CC2)CC1", "growth": "93.2% (inactive)"},
      {"compound": "NNc1ncccn1", "growth": "98.2% (inactive)"},
      {"compound": "O=C(O)c1cccc(-n2ncc(Cl)c(Cl)c2=O)c1", "growth": "102% (inactive)"},
      {"compound": "NC(CSSCC(N)C(=O)O)C(=O)O", "note": "(stereo not given)", "growth": "-20.7% (active)"},
      {"compound": "O=[N+]([O-])c1ccc(-c2nc(N(CCO)CCO)c3ccccc3n2)o1", "growth": "2.69% (active)"},
      {"compound": "O=C(OCc1ccccc1)n1nnc2ccccc21", "growth": "107% (inactive)"},
      {"compound": "Clc1ccc(C(SCc2ccccc2)SCc2ccccc2)cc1", "growth": "81% (inactive)"},
      {"compound": "C=C1SC(=Nc2c(C)cccc2C)N(c2nc(Cl)nc(Cl)n2)C12CCCCC2", "growth": "81.4% (inactive)"},
      {"compound": "C=C(C)COc1ccc(C(C)(C)C)cc1", "growth": "96.3% (inactive)"},
      {"compound": "O=S(Cc1ccccc1)/C(=C/NC(=S)Nc1ccccc1)c1ccccc1", "note": "(stereo not given)", "growth": "88.4% (inactive)"},
      {"compound": "CC(=O)OCC1CCC(COC(C)=O)CC1", "note": "(stereo not given)", "growth": "95.7% (inactive)"}
    ]}
  ]
}
